How the values were obtained:
Assay in all cases: PBM binding z-score (relative to random genomic background probes); higher = stronger binding; sequences stand for … in GC…GCGATTGACAGCGTAGAATGAAGG
[1] = system: RARb homodimer (NR concentration 270 nM)
How it was run: (§1)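 Probes were double-stranded and carried 34-nt variable regions with direct-repeat seeds, single-nucleotide variants, half-site ablations and random human genomic background sequences, printed on custom Agilent 4×180K protein-binding microarrays. Arrays were incubated 1 h with ligand-free nuclear receptor dimers in PBS pH 7.4, 2% milk, 0.02% Triton X-100, 1 mM DTT, 0.2 mg/mL BSA and 0.4 mg/ml salmon testes DNA. Antibodies against each partner (one per run) detected binding, and scanned fluorescence was regression-normalized. Binding z-scores use the random background probes as reference.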

[2] = system: RARg:RXRa (NR concentration 270 nM, RXRa partner concentration 90 nM)
How it was run: as §1

[3] = system: RARg homodimer (NR concentration 270 nM)
How it was run: as §1

[4] = system: RXRa DBDmut IVT, anti-RXR (DBD mutation: RXRa K156A/R161A, NR concentration 90 nM)
How it was run: as §1

[5] = system: RXRa homodimer (NR concentration 180 nM)
How it was run: as §1

[6] = system: THRa:RXRa (NR concentration 90 nM, RXRa partner concentration 90 nM)
How it was run: as §1

[7] = system: THRa homodimer (NR concentration 90 nM)
How it was run: as §1

[8] = system: VDR homodimer (NR concentration 270 nM)
How it was run: as §1

Sequence | PBM binding z-score [1] | PBM binding z-score [2] | PBM binding z-score [3] | PBM binding z-score [4] | PBM binding z-score [5] | PBM binding z-score [6] | PBM binding z-score [7] | PBM binding z-score [8]
ATCTCTAGGTAACCAAGTGCAGTGAATGCCGAAC | 0.232 | 0.129 | 0.205 | 0.0153 | 0.0437 | 0.515 | 0.223 | 0.337
ATACCAAGGTGATCGTGAGGCCGTTGATACTAAC | 0.758 | 0.629 | 0.127 | 0.132 | 0.254 | 2.05 | 1.14 | 0.643
TCTGGTAGGTCAACGATGGTCAGCTAATCTGCTA | 3.75 | 4.31 | 4.78 | 1.26 | 3.49 | 2.98 | 0.7 | 0.622
TTACCAAGGTGAGCTGAGGTCGTAGATCCAACTC | 1.66 | 1.5 | 1.13 | -0.577 | 1.72 | 4.78 | 1.9 | 0.82
TCGAGTAGGTTACCAATGGGGCTTTCAGCTTTCT | 0.0343 | 0.0207 | 0.23 | 0.35 | 0.16 | -0.122 | -0.536 | -0.784
CTCGAAAGGTCGTGCTCATGTGAGTATACCAAAC | 2.68 | 4.43 | 3.69 | 2.15 | 5.19 | 2.45 | 0.174 | 0.995
TAGCCTGGGTCAGATCGGGCCAGTATACGCTATA | 1.61 | 2.42 | 2.86 | -1.34 | 1.46 | 4.11 | -0.483 | -1.02
CGTCCAAGGTCAATCCTAGGTCAGTGAAAGCATT | 5.21 | 7.69 | 6.57 | 3.57 | 5.38 | 4.72 | 3.63 | 3.06
TGGAGTAGGTTACCAATGGGGCATTCAGCTTTCT | 1.16 | 1.4 | 0.805 | -0.418 | 0.605 | 0.403 | -0.198 | -0.00533
CCTACTGGGTCATCAGGTCATTGATATCAACGTT | 4.25 | 5.07 | 5 | 2.14 | 4.38 | 3.97 | 3.17 | 3.06
CCTTCTGGGCCAAAAAGGTCATTGATGCCGATAA | 4.2 | 4.63 | 4.26 | 1.29 | 4.8 | 2.87 | 0.411 | 2.86
CGTCAAAGTTTAAGGTAACGTAACAGAAAGCAGC | 0.852 | 0.923 | 1.7 | 1.29 | 0.482 | 3.1 | 3.1 | -0.0381
TCTGCTAGGTCAGTTGGTCAGCTAACGAGCTGCC | 2.55 | 2.58 | 3.5 | 0.411 | 1.02 | 1.36 | -0.176 | -0.401
TACCCTAGGTCAGATCGGGCCAGTATACGCTATA | 2.63 | 2.98 | 3.5 | 0.165 | 1.54 | 4.19 | 0.64 | 0.268
TAGCCTAGGTCATGGGCCACTATACCACGCGAAC | 3.27 | 4.38 | 4.64 | 0.641 | 3.72 | 3.14 | 1.57 | 0.754
ATCGAAAGGTCGAGGTGAGCATAGAGAAAGGGAA | 2.98 | 4.34 | 4.61 | 0.687 | 4.63 | 2.98 | 0.737 | 0.234
AGAATGAGGTTAGGATCAGGGAAACAGAATACAT | 1.09 | 1.15 | 0.965 | 0.213 | 1.37 | 2.13 | 0.948 | 0.389
CCTAGTTGGACAGGAGGTCACACACCGGATATGA | 3.81 | 4.2 | 3.71 | 1.02 | 3.96 | 3.41 | 2.18 | 2.39
ATCTCTAGGTAAGACTCAGTTCAGTGCAGAACGC | 0.696 | 0.23 | 0.29 | 0.644 | 0.206 | 0.914 | 0.919 | 1.71
CTCGAGAGGTCGGTTGAGGTGAGTATACGGATAA | 1.99 | 2.11 | 2.3 | 1.57 | 2.06 | 5 | 1.39 | 1.16
ATCGAAAGGTCGAGGTGAGAATAGAGAAAGGGAA | 2.77 | 4.3 | 4.7 | 0.437 | 4.86 | 2.73 | 0.58 | -0.0619
GCTCGTAGATCAAGGTTAAGAAAGACTAAGCTAA | -0.0448 | 0.0431 | -0.0396 | -0.285 | 0.709 | 0.978 | -0.631 | -0.34
TCATATACGTAAAAGGTGAAAGTCGGTGTGGTAA | 1.94 | 1.27 | 0.986 | 1.98 | 2.01 | 1.36 | 0.293 | 0.435
TCTAGTAGGTTAGTCGGGGCATTCAGCCAACATA | 1.04 | 0.36 | 0.358 | 1.33 | 0.381 | 1.4 | 0.765 | 1.14
GCCGCTAGGTCAACTGATGGTCAGCTAAAGCTCG | 3.66 | 5.19 | 5.22 | 1.45 | 2.97 | 2.97 | 0.878 | -0.321
CGAACGAGGGCATGAGTTGATGGCAAATGCCGAT | 0.659 | 1.25 | 1.6 | 2.05 | 0.973 | 1.08 | -0.389 | 1.31

Sequence | PBM binding z-score [1] | PBM binding z-score [2] | PBM binding z-score [3] | PBM binding z-score [4] | PBM binding z-score [5] | PBM binding z-score [6] | PBM binding z-score [7] | PBM binding z-score [8]
CGTCCAAGGTCAGCAGGACAGTGAAAGCGACGTG | 3.89 | 5.05 | 6.09 | 2.33 | 3.68 | 3.72 | 1.9 | 0.589
CCTATTAATTGACCATAAGGGCAACCGAAGCTCG | 1.91 | 0.926 | 1.1 | 0.931 | 0.841 | 1.63 | 1.81 | 1.85
CAAACTAGGTCACCGGAAGGTCAAAGCCCGCATG | 5.35 | 8.33 | 7.37 | 1.48 | 6.03 | 4.42 | 2.96 | 3.25
TAGCCTAGGTCATGGGCCAGGATACCACGCGAAC | 2.85 | 4.26 | 4.49 | -0.534 | 3.86 | 3.22 | 1.33 | 0.424
CTCGAAACGTCGTGCTCAGGTGAGTATACCAAAC | -0.132 | -0.476 | -0.311 | -0.187 | -0.479 | 0.94 | 0.555 | -0.446
GCTTACTGGTCAAAGGTTATAGCATGAATAGAAT | 1.78 | 3.91 | 1.68 | 0.714 | 4.35 | 1.87 | -0.137 | 0.435
GTACCAAGGTGAATAGGTCGTTTATGAGTAGGCG | 1.75 | 2.69 | 1.2 | 0.0866 | 2 | 1.95 | 0.576 | 0.299
CCTAACGGGTCACTCCAGGTTATAGCATCGGAGT | 2.75 | 3.8 | 3.98 | 1.23 | 3.26 | 4.85 | 0.619 | 1.5
TCTTGGAGATCAAAGGTTAAGAAAGCCGAAGCCT | 1.18 | 2.07 | 0.819 | 0.202 | 4.66 | 1.4 | -0.671 | -0.245
CAGCTTAGGTCAGGGCCAGTATAGGAGGAACGTT | 2.93 | 3.26 | 4.25 | 0.68 | 1.75 | 3 | 1.78 | 0.105
TCTATTAGTTGAAGGGCACCCGACGAGTCCGTTT | 1.26 | 0.402 | 0.483 | 1.77 | 0.846 | 0.413 | 0.444 | 1.93
ACTATTAGTTGAGACGAGGGCAACGGATAGGTTG | 0.993 | 0.638 | 0.908 | 0.374 | 0.585 | 2.53 | 0.137 | 0.875
ATCGAACGGTCGTGAGGTGAGTATACAGAAAGGC | 0.679 | 0.948 | 1.19 | -0.665 | 0.53 | 1.48 | 0.666 | -0.261
CCTATTAGTCGACCATAAGGGCAACCGAAGCTCG | 1.55 | 0.761 | 0.875 | 0.45 | 0.505 | 1.33 | 0.896 | 0.533
CGTCCAAGGTCATAGGAGGTCAGTGATGACAGAT | 5.33 | 6.66 | 6.93 | 3.97 | 6.5 | 5.4 | 3.25 | 4.59
CCGACTCGGGCATAAGGTTACCATAAGCCAGCCC | 1.44 | 1.47 | 0.909 | -0.288 | 0.905 | 2.09 | 0.96 | -0.223
ATCTCTAGGTATAGTTCAGTGAAAGATCGATAGA | 1.4 | 0.857 | 1 | 0.996 | 0.686 | 0.473 | 0.453 | 1.12
ATCTCTAGGTAAAGATAGTTTAGTGAATGCAAAT | 0.204 | 0.354 | 0.533 | -0.0109 | 0.0812 | 0.487 | 0.117 | 0.358
ATCGAAAGGTCGAGGTAAGTATAGAGAAAGGGAA | 2.39 | 4.25 | 4.27 | 0.467 | 4.6 | 2.58 | 0.233 | 0.546
ATATTTAGGTTAAGGGTCATTCAGGTTGGTTCGC | 4.22 | 4.81 | 3.84 | 2.51 | 5.68 | 3.95 | 3 | 5.16
ACTATTAGTTGAGACGAGCGCAACCGATAGGTTG | -0.567 | -0.546 | 0.138 | -0.188 | -0.211 | -0.381 | -0.708 | -0.0904
TCTTGTAGATCACAGGTTAAGAAAGCCGAAGCCT | 0.0208 | 0.222 | 0.135 | 0.557 | 0.811 | 0.341 | -0.442 | -0.219
CCTACTGGGCCACGAAGGGTCATTGATTCAGTGA | 3.41 | 2.96 | 2.73 | -0.323 | 2.86 | 3 | -0.121 | 1.53
ATATGTAGGTTAGCTGGGATCATTCAGACTAGGC | 0.428 | 0.559 | 0.765 | 0.0124 | 0.95 | 1.95 | -0.1 | 0.36
TTTTGTAGATCAAGCAGGTTAAGAAAGCCTGAGT | 0.054 | -0.111 | -0.119 | -0.757 | 0.19 | 0.502 | -0.555 | 0.443
ATCGTAAGGTCGAGGTGAGTATAGAGAAAGGGAA | 2.13 | 3 | 3.23 | 1.49 | 2.55 | 3.43 | 2.18 | 0.892
